# Rce1 inhib: inhibitors of yeast Ras-converting enzyme; yeast membranes, quenched prenylated peptide cleavage fluorescence; calls only; hit rate 0.27% among 290,000; AID 2563;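 active = fall in fluorescence gain of 50% or more versus controls, with final raw signal at or below 3038400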;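 note: plate controls were neutral control wells for no effect and wells lacking membranes for full effect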
# Rtt109 Vps75: blocks Candida albicans Rtt109/Vps75 acetyltransferase activity; purified Rtt109/Vps75, ThioGlo CoA-SH fluorescence, 4 h; inhibition, % at 34.9 µM; hit rate 0.16% among 330,000;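 active = inhibition of at least 50% in every replicate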
# GRK2 aptamer HTS: human GRK2 inhibition via aptamer displacement. bead flow cytometry, FAM-aptamer displacement from GRK2. inhibition of aptamer binding, % at 10 µM. hit rate 0.59% among 330,000. AID 488847;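 active = inhibition of aptamer binding above 40%, roughly 3 SD of noise, on plates passing a quality check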;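 note: median bead fluorescence of bound FAM aptamer so fluorescent compounds give negative values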
# ALR H2O2 inh: human ALR oxidase inhibition via reduced H2O2. hit rate 3.8% among 290,000. purified ALR, DTT oxidation, H2O2 HRP-luminol luminescence. P55789. inhibition, % (no concentration beside the values);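 active = mean replicate inhibition above about 79%, with every replicate also reaching it, limit read from the data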
# Target sequence (P55789 whole entry, looked up): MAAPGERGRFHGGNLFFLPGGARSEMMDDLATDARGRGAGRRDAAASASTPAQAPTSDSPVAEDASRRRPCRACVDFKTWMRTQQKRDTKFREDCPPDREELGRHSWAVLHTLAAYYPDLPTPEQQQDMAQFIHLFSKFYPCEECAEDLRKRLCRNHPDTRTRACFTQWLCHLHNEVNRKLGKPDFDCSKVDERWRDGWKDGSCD
# HDAC3 inh: human HDAC3 inhibition. recombinant HDAC3, fluorogenic peptide/trypsin coupled, fluorescence. inhibition, % at 8.3 µM. hit rate 0.15% among 320,000. AID 2718; in the data active = inhibition above about 26%, passing the limit was not always enough
# Target sequence (O15379 whole entry, looked up): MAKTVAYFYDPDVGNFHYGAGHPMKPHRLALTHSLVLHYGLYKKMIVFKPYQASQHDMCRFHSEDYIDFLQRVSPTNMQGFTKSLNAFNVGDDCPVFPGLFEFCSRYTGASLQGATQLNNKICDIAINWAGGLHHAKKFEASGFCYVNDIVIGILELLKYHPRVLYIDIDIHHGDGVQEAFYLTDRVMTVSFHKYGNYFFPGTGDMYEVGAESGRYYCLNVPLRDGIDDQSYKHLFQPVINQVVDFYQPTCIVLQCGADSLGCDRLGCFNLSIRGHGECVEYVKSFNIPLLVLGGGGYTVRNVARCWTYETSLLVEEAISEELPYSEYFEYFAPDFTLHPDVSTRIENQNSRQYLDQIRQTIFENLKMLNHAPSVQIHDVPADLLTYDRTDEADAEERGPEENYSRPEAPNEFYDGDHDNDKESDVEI
# Efflux pump mplx: antifungal efflux pump inhibition, Nile Red retention; S. cerevisiae Candida pump triplex; inhibition, % at 10 µM; hit rate 0.44% among 330,000; AID 485275;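 active = plate passing quality check with inhibition over a set limit, or well fluorescence over plate mean plus 4 SD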;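 note: Nile Red retained in pooled yeast measured as flow cytometry median fluorescence; 0% = buffer negative control and 100% = Enniatin B positive control; higher means more Nile Red kept so more efflux inhibition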
# Yeast cmpd fluor: flagged as fluorescent in efflux inhibitor counter-screen; shares compounds with Efflux pump mplx; S. cerevisiae AD/pABC3, compound fluorescence, flow cytometry; fluorescence ratio to DMSO, % at 10 µM; hit rate 4% among 1,700; AID 588517;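 active = fluorescence ratio to DMSO above its plate's cutoff, the plate mean ratio plus 5 SD, cut at about 210% in these data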;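 note: unstained yeast with no Nile Red so the signal is compound autofluorescence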
# Mdr1 pump inh: blocks the Candida albicans Mdr1 efflux pump in yeast. shares compounds with Efflux pump mplx. S. cerevisiae AD/CaMDR1, Nile Red efflux, flow cytometry. inhibition, % at 10 µM. hit rate 1% among 1,700; in the data active = inhibition above about 26%;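 note: 0% = DMSO vehicle and 100% = reference inhibitor; higher means more Nile Red retained so more efflux inhibition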
# CaCdr2 efflux inh: Candida Cdr2 efflux pump inhibition; shares compounds with Efflux pump mplx; S. cerevisiae AD/CaCDR2, Nile Red retention, flow cytometry; Nile Red retention ratio vs DMSO, % at 10 µM; hit rate 4% among 1,700; AID 588520; in the data active = Nile Red retention ratio vs DMSO above about 190%;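 note: higher ratio means more blocking of Cdr2 efflux of the dye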
# Cdr1 pump inh: blocks the Candida albicans Cdr1 efflux pump in yeast | hit rate 1% among 1,700 | inhibition, % at 10 µM | shares compounds with Efflux pump mplx | S. cerevisiae AD/CaCDR1, Nile Red efflux, flow cytometry;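 active = inhibition above the screen-wide mean plus twice its standard deviation, cut at about 32% in these data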
# The depositor's hits bear a star; i = inactive; ? = inconclusive; / = no result given. An excerpt weighted towards active compounds, which were near 4.5% of everything screened.
SMILES,Rce1 inhib,Rtt109 Vps75,GRK2 aptamer HTS,ALR H2O2 inh,HDAC3 inh,Efflux pump mplx,Yeast cmpd fluor,Mdr1 pump inh,CaCdr2 efflux inh,Cdr1 pump inh
Cc1cc(C)c(-c2csc(NC(=O)/C=C/c3cccs3)n2)c(C)c1,i,-4,0,-10,6,23*,105,0,91,0
O=C(c1ccc(Cl)cc1)N1C2C=CC(C2)C1(C(F)(F)F)C(F)(F)F (centres undefined),i,7,/,-4,1,15*,128,1,106,0
O=C(Nc1ccc(N2CCOCC2)cc1)c1cccc(-n2cnnc2)c1,i,-4,5,1,1,0,/,/,/,/
COc1cc(/C=C2\SC(=S)N(NS(=O)(=O)c3ccc(C)cc3)C2=O)ccc1O,i,/,0,99*,/,0,117,0,109,0
COc1ccc(/C(N)=N/OC(=O)Oc2ccccc2)cc1OC,i,-2,5,-3,-9,5.8*,101,0,96,0
O=C(O)c1ccccc1N/N=C\c1ccnc2ccccc12,i,-4,6,/,2,0,/,/,/,/
C[C@@H]1CN(C(=O)c2cc(COc3cccc(C(F)(F)F)c3)on2)C[C@H](C)O1,i,1,6,1,7,0.5*,98,0,105,0
CS(=O)(=O)Nc1ccc(C(=O)Nc2ccc3c(c2)OCCO3)cc1,i,1,0,-2,-3,9.0*,106,0,110,5
CC[n+]1c(/C=C/C=C/N(C(C)=O)c2ccccc2)sc2cc(OC)ccc21,/,/,80*,?,45*,3.5*,346*,2,123,1
CC(=C/C(=O)O)/C=C/c1ccco1,i,8,0,3,1,2.4*,99,0,94,0
Cc1ccc(CNC(=O)CCCn2nc(C)c3c(C)n(-c4ccccc4)nc3c2=O)cc1,i,-2,1,1,-4,0,111,0,108,0
Cc1ccc2nc(-c3ccccc3)cc(C(=O)N3CCN(S(=O)(=O)c4c(C)noc4C)CC3)c2c1,/,1,1,-9,-7,1.1*,104,0,103,0
CN(C)CCCNC(NC(=O)/C=C/c1ccccc1)C(Cl)(Cl)Cl (centres undefined),i,-11,0,-10,0,0,/,/,/,/
O=C(Nc1ccc(CN2CCOCC2)cc1)c1ccc(Br)o1,i,-7,0,7,-2,1.7*,93,0,108,0
Cc1cc(NC(=O)CCC(=O)N(c2cccnc2)C(C(=O)NC2CCCC2)c2ccccc2)no1 (centres undefined),i,-8,1,1,-1,0,223,3,109,0
O=C(/C=C/c1cccc(Cl)c1)NCc1ccccc1,i,4,1,1,-6,0,/,/,/,/
CC(/C=C1\SC(=S)N(NS(=O)(=O)c2ccc(C)cc2)C1=O)=C\c1ccccc1,i,30,2,4,7,0,109,0,104,0
O=C(CNC(=O)c1ccco1)NCC(=O)OCc1ccc(Cl)cc1Cl,i,4,1,-6,-2,1,/,/,/,/
COC(=O)C1=C(C)OC(N)=C(C#N)C1c1c(C)nn(C)c1C (centres undefined),i,-7,0,-2,-2,6.5*,96,0,107,0
COc1ccc(-c2nnc(SCc3ccc(C(=O)O)cc3)n2N)cc1,i,-12,5,-21,2,0,/,/,/,/
CCOC(=O)C1(Cc2ccc(OC)cc2)CCN(C(=O)c2cc3ccccc3[nH]2)CC1,i,6,2,-17,-1,0.5*,92,0,110,0
Cc1ccc(NCC(O)C(O)C(O)CO)cc1C (centres undefined),i,2,1,49,-3,0,/,/,/,/
O=C(CCc1ccccc1)NC(=S)Nc1ccc(S(=O)(=O)N2CCOCC2)cc1,i,-1,2,2,-2,8.0*,104,0,99,0
CC(C)Cc1ccc(C(=O)NCCOc2ccccc2)o1,i,-11,1,4,-2,0,/,/,/,/
O=C(N/N=C/c1ccc(N2CCOCC2)s1)c1ccc(NS(=O)(=O)c2cccs2)cc1,i,-4,1,70,10,0,/,/,/,/
SMILES,Rce1 inhib,Rtt109 Vps75,GRK2 aptamer HTS,ALR H2O2 inh,HDAC3 inh,Efflux pump mplx,Yeast cmpd fluor,Mdr1 pump inh,CaCdr2 efflux inh,Cdr1 pump inh
O=c1c(C(c2ccc(O)cc2)c2c(O)nc3n(c2=O)CCS3)c(O)nc2n1CCS2,i,-3,0,/,13,0,/,/,/,/
COc1cc(SC)ccc1C(=O)Nc1ccc(OCC(=O)N2CCOCC2)cc1,i,4,/,/,/,/,/,/,/,/
O=S(=O)(c1cccc(Br)c1)N1CCN(C(=S)NCC2CCCO2)CC1 (centres undefined),i,/,2,48,1,0,/,/,/,/
CC(CNC(=O)c1ccc(OC2CCN(Cc3ccccn3)CC2)cc1)c1ccccc1 (centres undefined),i,3,0,/,-1,5.3*,102,0,96,0
CCN(C(=O)c1ccc(S(=O)(=O)N2CCCCC2)cc1)C1CCS(=O)(=O)C1 (centres undefined),i,7,4,0,?,0,/,/,/,/
O=C1Nc2cc(C(=O)N3CCOCC3)ccc2SC1N1CCOCC1 (centres undefined),i,1,3,-3,0,19*,95,0,108,0
COc1ccc(C2Nc3ccccc3NC3=C2C(=O)CC(C)(C)C3)cc1OC (centres undefined),i,2,0,73,7,0,/,/,/,/
Brc1ccc2nc(-c3ccncc3)c(NC3CCCC3)n2c1,i,-4,9,/,6,0,/,/,/,/
Cc1ccc(NC(=O)CSCC(=O)Nc2ccccc2C(=O)N2CCCCC2)cc1,i,-3,0,/,-2,0,/,/,/,/
Oc1ccc(Br)cc1-c1ccn[nH]1,i,0,0,15,5,0,/,/,/,/
CC1(C)OC(=O)C(=NNc2ccccc2)C(=O)O1,i,3,0,-4,7,9.7*,110,0,105,0
COc1ccc(/C(N)=N/OC(=O)Cc2cccs2)cc1OC,i,4,6,-4,8,6.7*,99,0,87,0
CSc1ccccc1NC(=O)CN1CCN(S(=O)(=O)c2ccccc2[N+](=O)[O-])CC1,/,-5,0,-4,1,0,/,/,/,/

# Screening data as filed in PubChem.
